The values below come from the supplement of paper PMC8047044.

The test system of test [1] is Neuro-2a. Briefly: neurite formation score, plate-normalized to DMSO control mean 5.04 (score (0-8 scale)); higher = more or longer neurites. Particulars: 1 µM. As to the method: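 Neuro-2a mouse neuroblastoma cells in PLL-coated 96-well plates were pre-treated for 1 h in DMEM(+) with each kinase inhibitor at 1 µM, then switched to serum-free DMEM(-) with inhibitor to induce neurite outgrowth and fixed about 2-3 h later. Three blinded observers scored neurite formation from 0 (no neurites) to 8 (long neurites on almost all cells).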

In test [2] the test system is Neuro-2a. The description is as above. The note with it: 0.1 µM. As to the method: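 Neuro-2a mouse neuroblastoma cells in PLL-coated 96-well plates were pre-treated for 1 h in DMEM(+) with each kinase inhibitor at 0.1 µM, then switched to serum-free DMEM(-) with inhibitor to induce neurite outgrowth and fixed about 2-3 h later. Three blinded observers scored neurite formation from 0 (no neurites) to 8 (long neurites on almost all cells).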

Where a name gives a salt, the structure may show the parent alone.

On to `CN1CCN(c2ccc(C(=O)Nc3n[nH]c4ccc(Cc5cc(F)cc(F)c5)cc34)c(NC3CCOCC3)c2)CC1` [Entrectinib], for which the values for the neurite formation score in test [1] and in test [2] were 2.54 and 0.751, respectively.

For `COc1cc2c(Nc3ccc(NC(=O)c4ccccc4)cc3)ncnc2cc1OCCCN1CCOCC1`, the neurite formation score in test [1] came out at 3.69; in test [2], 4.58.

Consider `COc1ccc(S(=O)(=O)N(C(C)=O)c2ccccc2/C=C/c2cc[n+]([O-])cc2)cc1`, for which the neurite formation score in test [1] came out at 0.569; in test [2] it was 3.54.

In the case of `Cc1cc(C(=O)NOCCO)c(Nc2ccc(I)cc2F)n(C)c1=O`, the neurite formation score in test [1] is 3.96; in test [2] it was 3.92.

In the case of `Cc1cnc(Nc2ccc(OCCN3CCCC3)cc2)nc1Nc1cccc(S(=O)(=O)NC(C)(C)C)c1`, the neurite formation score in test [1] was found to be 4.69; in test [2] it was 3.58.

For the molecule `C=CC(=O)Nc1ccc2ncnc(Nc3cccc(Br)c3)c2c1`, the neurite formation score stood at 4.24 in test [1] and 3.71 in test [2].

In the case of `O=C(COc1ccc(Cl)cc1)NC1CCC(NC(=O)COc2ccc(Cl)cc2)CC1` (stereo not drawn) [ISRIB (trans-isomer)], the neurite formation score in test [1] was 4.54; in test [2], 4.42.

As to `O=C1C(c2c(O)[nH]c3ccccc23)=Nc2ccccc21` [Indirubin], the results for the neurite formation score in test [1] and in test [2] were 4.88 and 4.42, respectively.

Turning to `Nc1cc(C(F)(F)F)c(-c2cc(N3CCOCC3)nc(N3CCOCC3)n2)cn1`, the results for the neurite formation score in test [1] and in test [2] were 5.24 and 2.71, respectively.

On to `COc1ccc2c(c1)c(C1=C(c3c[nH]c4ccccc34)C(=O)NC1=O)cn2CCCN(C)C`, for which the neurite formation score in test [1] is 5.24; in test [2], 5.54.

In the case of `Cn1cnc2c(F)c(Nc3ccc(Br)cc3F)c(C(=O)NOCCO)cc21`, the neurite formation score in test [1] turned out to be 3.24; in test [2] it was 5.38.

In the case of `NC(=O)c1ccc(-c2nc(-c3ccc4c(c3)OCCO4)c(-c3ccccn3)[nH]2)cc1`, the neurite formation score in test [1] worked out at 4.36; in test [2], 4.92.

For the molecule `Cc1ccc(-c2nn(C(C)(C)C)c3ncnc(N)c23)cc1`, the values for the neurite formation score in test [1] and in test [2] were 2.9 and 3.54, respectively.

As for `O=C1NC(=NCc2cccs2)S/C1=C\c1ccc2ncccc2c1`, the figures for the neurite formation score in test [1] and in test [2] were 5.63 and 4.25, respectively.

As for `CCN1CCN(Cc2ccc(Nc3ncc(F)c(-c4cc(F)c5nc(C)n(C(C)C)c5c4)n3)nc2)CC1`, the values for the neurite formation score in test [1] and in test [2] were 4.57 and 3.04, respectively.

In the case of `CCc1cccc(CC)c1NC(=O)N1Cc2[nH]nc(NC(=O)c3ccc(N4CCN(C)CC4)cc3)c2C1`, the results for the neurite formation score in test [1] and in test [2] were 4.8 and 5.09, respectively.

For the molecule `O=C(NCCCNc1nc(Nc2cccc(NC(=O)N3CCCC3)c2)ncc1I)c1cccs1`, the neurite formation score in test [1] was 5.24; in test [2], 4.54.

With `CC(=O)Nc1nc(C)c(-c2ccc(Cl)c(S(=O)(=O)NCCO)c2)s1`, the neurite formation score in test [1] came to 4.57; in test [2], 3.88.

`COc1cc2c(Oc3ccc4[nH]c(C)cc4c3F)ncnc2cc1OCCCN1CCCC1` [Cediranib (AZD217)]: the neurite formation score in test [1] was found to be 3.91; in test [2] it was 4.71.

Turning to `Nc1ncnc2n[nH]c(Nc3ccc(F)cc3)c12`, the values for the neurite formation score in test [1] and in test [2] were 4.88 and 5.08, respectively.

As to `C[C@H](NC(=O)/C(C#N)=C/c1cccc(Br)n1)c1ccccc1`, the values for the neurite formation score in test [1] and in test [2] were 4.36 and 4.58, respectively.

Consider `Cn1cnc(-c2cc3nccc(Oc4ccc(NC(=S)NC(=O)Cc5ccccc5)cc4F)c3s2)c1`, for which the results for the neurite formation score in test [1] and in test [2] were 3.69 and 4.92, respectively.

`Cc1c(F)cc(C(=O)NC2CC2)cc1-c1ccc(C(=O)NCC(C)(C)C)cn1` [Losmapimod]: the neurite formation score is 5.21 in test [1] and 4.75 in test [2].

Consider `CC[C@H](Nc1ncnc2[nH]cnc12)c1nc2cccc(F)c2c(=O)n1-c1ccccc1` [CAL-101 (Idelalisib, GS-1101)], for which the neurite formation score in test [1] is 4.57; in test [2], 4.71.

In the case of `N#CC1(c2ccc(NC(=O)c3cccnc3NCc3ccncc3)cc2)CCCC1` [Apatinib], the values for the neurite formation score in test [1] and in test [2] were 4.54 and 4.08, respectively.

As to `c1cc(-c2cnn3cc(-c4ccc(N5CCNCC5)cc4)cnc23)c2cccnc2c1`, the neurite formation score in test [1] was 4.88; in test [2], 4.75.

For `CN1CCN(c2ccc3nc(-c4c(N)c5c(F)cccc5[nH]c4=O)[nH]c3c2)CC1` [Dovitinib Dilactic acid], the neurite formation score in test [1] was 4.96; in test [2], 4.92.

With `Cn1cc(-c2ccc3nnc(C(F)(F)c4ccc5ncccc5c4)n3n2)cn1`, the neurite formation score turned out to be 4.02 in test [1] and 4.25 in test [2].

On to `O=C1NCCc2[nH]c(-c3ccncc3)cc21`, for which the values for the neurite formation score in test [1] and in test [2] were 5.69 and 5.92, respectively.

For the molecule `CCCCCCCCCCCCc1ccc(S(=O)(=O)Nc2nncs2)cc1`, the neurite formation score in test [1] was 4.24; in test [2], 5.54.

As to `CCOc1ccc(Nc2ccc(/C(=C3C=C/C(=[N+](/CC)Cc4cccc(S(=O)(=O)[O-])c4)C=C/3C)c3ccc(N(CC)Cc4cccc(S(=O)(=O)O)c4)cc3C)cc2)cc1` [Brilliant Blue G], the figures for the neurite formation score in test [1] and in test [2] were 5.21 and 2.08, respectively.

With `Cc1cc(C(C)Nc2ccccc2)c2nc(N3CCOCC3)cc(=O)n2c1` (stereo not drawn), the figures for the neurite formation score in test [1] and in test [2] were 4.47 and 3.76, respectively.

In the case of `Cn1cc(C2=C(c3cn(CCCSC(=N)N)c4ccccc34)C(=O)NC2=O)c2ccccc21` [Ro 31-8220 Mesylate], the figures for the neurite formation score in test [1] and in test [2] were 4.54 and 3.08, respectively.

With `CCN(CCO)CCCOc1ccc2c(Nc3cc(CC(=O)Nc4cccc(F)c4)[nH]n3)ncnc2c1` [Barasertib (AZD1152-HQPA)], the neurite formation score in test [1] is 4.69; in test [2], 4.58.
